{"source": "paper PMC8384837", "about": "“Expanding the binding specificity for RNA recognition by a PUF domain”", "assay_in_all_cases": "yeast three-hybrid, YBZ-1, SC-Leu-His + 0.5 mM 3-AT, 4 days", "conditions_in_all_cases": "tags: N-Gal4 AD-HA kept; label: inside an RPR1-promoter hybrid RNA with tandem MS2 sites; ssRNA", "key": {"[1]": {"target": "PUM1 PUF domain R5-NPI (Homo sapiens, UniProt Q14671 828-1176, C1007N;R1008P;Q1011I)", "outline": "(§1)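 Repeat regions from input (SC-Leu) and selection (SC-Leu-His + 0.5 mM 3-AT) plates were PCR-amplified and Illumina-sequenced after four days of growth. The cells were strain YBZ-1 with a LexA–MS2 coat fusion and a HIS3 reporter, co-expressing Pumilio-1 PUF domain libraries and matching RNA elements from a centromeric plasmid. The interaction score is the log change in variant frequency from input to selection, taken in log2 with a pseudocount of 1 for absent variants.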"}, "[2]": {"target": "PUM1 PUF domain R5-KGC (Homo sapiens, UniProt Q14671 828-1176, C1007K;R1008G;Q1011C)", "sequence (Q14671 828-1176 C1007K/R1008G/Q1011C)": "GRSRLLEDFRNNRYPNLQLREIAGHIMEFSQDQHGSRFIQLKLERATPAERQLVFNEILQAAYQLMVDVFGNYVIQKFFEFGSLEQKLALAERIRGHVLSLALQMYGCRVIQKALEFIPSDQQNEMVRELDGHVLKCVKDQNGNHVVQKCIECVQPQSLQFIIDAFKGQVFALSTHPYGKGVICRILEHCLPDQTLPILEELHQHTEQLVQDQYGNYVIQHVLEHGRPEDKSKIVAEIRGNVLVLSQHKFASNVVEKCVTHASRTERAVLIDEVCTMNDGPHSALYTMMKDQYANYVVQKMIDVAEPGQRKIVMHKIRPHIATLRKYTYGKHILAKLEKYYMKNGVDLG", "outline": "as §1"}, "[3]": {"target": "PUM1 PUF domain R5-RPN (Homo sapiens, UniProt Q14671 828-1176, C1007R;R1008P;Q1011N)", "sequence (Q14671 828-1176 C1007R/R1008P/Q1011N)": "as the sequence (Q14671 828-1176 C1007K/R1008G/Q1011C) above, with K180R, G181P, C184N counted along it", "outline": "as §1"}, "[4]": {"target": "PUM1 PUF domain R5-KTS (Homo sapiens, UniProt Q14671 828-1176, C1007K;R1008T;Q1011S)", "sequence (Q14671 828-1176 C1007K/R1008T/Q1011S)": "as the sequence (Q14671 828-1176 C1007K/R1008G/Q1011C) above, with G181T, C184S counted along it", "outline": "as §1"}, "[5]": {"target": "T1, PUM1 PUF domain R6-VFR (Homo sapiens, UniProt Q14671 828-1176, N1043V;Y1044F;Q1047R)", "T1 sequence": "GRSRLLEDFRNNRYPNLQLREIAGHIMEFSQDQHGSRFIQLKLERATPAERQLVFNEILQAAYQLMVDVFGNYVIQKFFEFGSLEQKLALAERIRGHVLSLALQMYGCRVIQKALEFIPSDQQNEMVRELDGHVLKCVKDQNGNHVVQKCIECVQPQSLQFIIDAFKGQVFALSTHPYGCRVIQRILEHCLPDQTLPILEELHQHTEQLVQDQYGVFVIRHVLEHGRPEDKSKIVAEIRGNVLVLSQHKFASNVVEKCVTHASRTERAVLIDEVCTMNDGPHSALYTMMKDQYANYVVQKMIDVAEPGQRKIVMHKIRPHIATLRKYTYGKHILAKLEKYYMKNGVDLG", "outline": "as §1"}, "[6]": {"target": "PUM1 PUF domain R4-VPT (Homo sapiens, UniProt Q14671 828-1176, N971V;H972P;Q975T)", "outline": "as §1"}, "[7]": {"target": "PUM1 PUF domain R4-PHV (Homo sapiens, UniProt Q14671 828-1176, N971P;Q975V)", "outline": "as §1"}, "[8]": {"target": "PUM1 PUF domain R3-SPR (Homo sapiens, UniProt Q14671 828-1176, C935S;R936P;Q939R)", "outline": "as §1"}, "[9]": {"target": "PUM1 PUF domain R1-KSR (Homo sapiens, UniProt Q14671 828-1176, S863K;R864S;Q867R)", "outline": "as §1"}, "[10]": {"target": "PUM1 PUF domain R1-RAV (Homo sapiens, UniProt Q14671 828-1176, S863R;R864A;Q867V)", "sequence (Q14671 828-1176 S863R/R864A/Q867V)": "as the sequence (Q14671 828-1176 C1007K/R1008G/Q1011C) above, with S36R, R37A, Q40V, K180C, G181R, C184Q counted along it", "outline": "as §1"}, "[11]": {"target": "PUM1 PUF domain R1-GWR (Homo sapiens, UniProt Q14671 828-1176, S863G;R864W;Q867R)", "sequence (Q14671 828-1176 S863G/R864W/Q867R)": "as the sequence (Q14671 828-1176 C1007K/R1008G/Q1011C) above, with S36G, R37W, Q40R, K180C, G181R, C184Q counted along it", "outline": "as §1"}, "[12]": {"target": "PUM1 PUF domain R3-SQE (Homo sapiens, UniProt Q14671 828-1176, C935S;R936Q;Q939E)", "outline": "as §1"}, "[13]": {"target": "PUM1 PUF domain R3-RMR (Homo sapiens, UniProt Q14671 828-1176, C935R;R936M;Q939R)", "sequence (Q14671 828-1176 C935R/R936M/Q939R)": "as the sequence (Q14671 828-1176 C1007K/R1008G/Q1011C) above, with C108R, R109M, Q112R, K180C, G181R, C184Q counted along it", "outline": "as §1"}, "[14]": {"target": "PUM1 PUF domain R3-LYV (Homo sapiens, UniProt Q14671 828-1176, C935L;R936Y;Q939V)", "sequence (Q14671 828-1176 C935L/R936Y/Q939V)": "as the sequence (Q14671 828-1176 C1007K/R1008G/Q1011C) above, with C108L, R109Y, Q112V, K180C, G181R, C184Q counted along it", "outline": "as §1"}, "[15]": {"target": "PUM1 PUF domain R7-SRK (Homo sapiens, UniProt Q14671 828-1176, N1080R;E1083K)", "outline": "as §1"}, "[16]": {"target": "PUM1 PUF domain R7-SHP (Homo sapiens, UniProt Q14671 828-1176, N1080H;E1083P)", "sequence (Q14671 828-1176 N1080H/E1083P)": "as the sequence (Q14671 828-1176 C1007K/R1008G/Q1011C) above, with K180C, G181R, C184Q, N253H, E256P counted along it", "outline": "as §1"}, "[17]": {"target": "PUM1 PUF domain R3-DYI (Homo sapiens, UniProt Q14671 828-1176, C935D;R936Y;Q939I)", "outline": "as §1"}, "[18]": {"target": "PUM1 PUF domain R3-NSL (Homo sapiens, UniProt Q14671 828-1176, C935N;R936S;Q939L)", "sequence (Q14671 828-1176 C935N/R936S/Q939L)": "as the sequence (Q14671 828-1176 C1007K/R1008G/Q1011C) above, with C108N, R109S, Q112L, K180C, G181R, C184Q counted along it", "outline": "as §1"}, "[19]": {"target": "PUM1 PUF domain R7-GWD (Homo sapiens, UniProt Q14671 828-1176, S1079G;N1080W;E1083D)", "sequence (Q14671 828-1176 S1079G/N1080W/E1083D)": "as the sequence (Q14671 828-1176 C1007K/R1008G/Q1011C) above, with K180C, G181R, C184Q, S252G, N253W, E256D counted along it", "outline": "as §1"}, "[20]": {"target": "PUM1 PUF domain R5-SAS (Homo sapiens, UniProt Q14671 828-1176, C1007S;R1008A;Q1011S)", "outline": "as §1"}}, "data": [{"sequence": "GGCUAGAACUAGUGGAUCCCCCGGCGCCCGGCGGCUCGAGCCCGGGUAAGUGUUAAUAGUCUGCAUGCCGCCGGGCGCCAUGCCUGCAGGUCGACUCUAGAAAACAUG", "values": [{"measurement": "binding signal", "setting": "[1]", "result": "2.85 log2 enrichment (interaction score)"}, {"measurement": "binding signal", "setting": "[2]", "result": "3.36 log2 enrichment (interaction score)"}, {"measurement": "binding signal", "setting": "[3]", "result": "3.03 log2 enrichment (interaction score)"}, {"measurement": "binding signal", "setting": "[4]", "result": "1.52 log2 enrichment (interaction score)"}]}, {"sequence": "GGCUAGAACUAGUGGAUCCCCCGGCGCCCGGCGGCUCGAGCCCGGGUAAGUGCAAAUAGUCUGCAUGCCGCCGGGCGCCAUGCCUGCAGGUCGACUCUAGAAAACAUG", "values": [{"measurement": "binding signal", "setting": "[5]", "result": "1.27 log2 enrichment (interaction score)"}]}, {"sequence": "GGCUAGAACUAGUGGAUCCCCCGGCGCCCGGCGGCUCGAGCCCGGGUAAGUGUACAUAGUCUGCAUGCCGCCGGGCGCCAUGCCUGCAGGUCGACUCUAGAAAACAUG", "values": [{"measurement": "binding signal", "setting": "[6]", "result": "0.61 log2 enrichment (interaction score)"}, {"measurement": "binding signal", "setting": "[7]", "result": "4.96 log2 enrichment (interaction score)"}]}, {"sequence": "GGCUAGAACUAGUGGAUCCCCCGGCGCCCGGCGGCUCGAGCCCGGGUAAGUGUAACUAGUCUGCAUGCCGCCGGGCGCCAUGCCUGCAGGUCGACUCUAGAAAACAUG", "values": [{"measurement": "binding signal", "setting": "[8]", "result": "1.77 log2 enrichment (interaction score)"}]}, {"sequence": "GGCUAGAACUAGUGGAUCCCCCGGCGCCCGGCGGCUCGAGCCCGGGUAAGUGUAAAUCGUCUGCAUGCCGCCGGGCGCCAUGCCUGCAGGUCGACUCUAGAAAACAUG", "values": [{"measurement": "binding signal", "setting": "[9]", "result": "5.1 log2 enrichment (interaction score)"}, {"measurement": "binding signal", "setting": "[10]", "result": "0.85 log2 enrichment (interaction score)"}, {"measurement": "binding signal", "setting": "[11]", "result": "7.05 log2 enrichment (interaction score)"}]}, {"sequence": "GGCUAGAACUAGUGGAUCCCCCGGCGCCCGGCGGCUCGAGCCCGGGUAAGUGUAAGUAGUCUGCAUGCCGCCGGGCGCCAUGCCUGCAGGUCGACUCUAGAAAACAUG", "values": [{"measurement": "binding signal", "setting": "[12]", "result": "3.11 log2 enrichment (interaction score)"}, {"measurement": "binding signal", "setting": "[8]", "result": "1.77 log2 enrichment (interaction score)"}, {"measurement": "binding signal", "setting": "[13]", "result": "1.31 log2 enrichment (interaction score)"}, {"measurement": "binding signal", "setting": "[14]", "result": "4.97 log2 enrichment (interaction score)"}]}, {"sequence": "GGCUAGAACUAGUGGAUCCCCCGGCGCCCGGCGGCUCGAGCCCGGGUAAGUGUAAAUUGUCUGCAUGCCGCCGGGCGCCAUGCCUGCAGGUCGACUCUAGAAAACAUG", "values": [{"measurement": "binding signal", "setting": "[9]", "result": "5.58 log2 enrichment (interaction score)"}, {"measurement": "binding signal", "setting": "[10]", "result": "2.63 log2 enrichment (interaction score)"}, {"measurement": "binding signal", "setting": "[11]", "result": "4.28 log2 enrichment (interaction score)"}]}, {"sequence": "GGCUAGAACUAGUGGAUCCCCCGGCGCCCGGCGGCUCGAGCCCGGGUAAGUCUAAAUAGUCUGCAUGCCGCCGGGCGCCAUGCCUGCAGGUCGACUCUAGAAAACAUG", "values": [{"measurement": "binding signal", "setting": "[15]", "result": "4.33 log2 enrichment (interaction score)"}, {"measurement": "binding signal", "setting": "[16]", "result": "3.63 log2 enrichment (interaction score)"}]}, {"sequence": "GGCUAGAACUAGUGGAUCCCCCGGCGCCCGGCGGCUCGAGCCCGGGUAAGUGUAAAUAGUCUGCAUGCCGCCGGGCGCCAUGCCUGCAGGUCGACUCUAGAAAACAUG", "values": [{"measurement": "binding signal", "setting": "[5]", "result": "4.2 log2 enrichment (interaction score)"}, {"measurement": "binding signal", "setting": "[7]", "result": "4.46 log2 enrichment (interaction score)"}, {"measurement": "binding signal", "setting": "[17]", "result": "5.38 log2 enrichment (interaction score)"}, {"measurement": "binding signal", "setting": "[8]", "result": "0.25 log2 enrichment (interaction score)"}, {"measurement": "binding signal", "setting": "[18]", "result": "2.4 log2 enrichment (interaction score)"}, {"measurement": "binding signal", "setting": "[2]", "result": "1.52 log2 enrichment (interaction score)"}, {"measurement": "binding signal", "setting": "[19]", "result": "2.68 log2 enrichment (interaction score)"}, {"measurement": "binding signal", "setting": "[14]", "result": "4.4 log2 enrichment (interaction score)"}]}, {"sequence": "GGCUAGAACUAGUGGAUCCCCCGGCGCCCGGCGGCUCGAGCCCGGGUAAGUGUGAAUAGUCUGCAUGCCGCCGGGCGCCAUGCCUGCAGGUCGACUCUAGAAAACAUG", "values": [{"measurement": "binding signal", "setting": "[20]", "result": "5.82 log2 enrichment (interaction score)"}]}, {"sequence": "GGCUAGAACUAGUGGAUCCCCCGGCGCCCGGCGGCUCGAGCCCGGGUAAGUGUAAUUAGUCUGCAUGCCGCCGGGCGCCAUGCCUGCAGGUCGACUCUAGAAAACAUG", "values": [{"measurement": "binding signal", "setting": "[8]", "result": "3.06 log2 enrichment (interaction score)"}, {"measurement": "binding signal", "setting": "[13]", "result": "4.19 log2 enrichment (interaction score)"}, {"measurement": "binding signal", "setting": "[14]", "result": "5.79 log2 enrichment (interaction score)"}]}, {"sequence": "GGCUAGAACUAGUGGAUCCCCCGGCGCCCGGCGGCUCGAGCCCGGGUAAGUGUCAAUAGUCUGCAUGCCGCCGGGCGCCAUGCCUGCAGGUCGACUCUAGAAAACAUG", "values": [{"measurement": "binding signal", "setting": "[4]", "result": "2.89 log2 enrichment (interaction score)"}]}, {"sequence": "GGCUAGAACUAGUGGAUCCCCCGGCGCCCGGCGGCUCGAGCCCGGGUAAGUGUAUAUAGUCUGCAUGCCGCCGGGCGCCAUGCCUGCAGGUCGACUCUAGAAAACAUG", "values": [{"measurement": "binding signal", "setting": "[6]", "result": "2.12 log2 enrichment (interaction score)"}, {"measurement": "binding signal", "setting": "[7]", "result": "7.14 log2 enrichment (interaction score)"}]}]}
